High-throughput results from PubChem BioAssay.
SNCA viab count: GF-AFC viability counterscreen for inhibitors of alpha-synuclein gene (SNCA) expression; HEK-293-SNCA-luc viability, GF-AFC fluorescence, 24 h; Potency, µM (series often up to 57.1 µM), most hits filed as cytotoxic; 150,000 compounds, 0.12% hits; AID 1671193, 2021; also: nearly all actives have a fitted effect of over 30% in size
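Cytotoxicity counterscreen: after 24 h compound treatment of genome-edited SNCA-luciferase HEK-293 cells, live-cell protease substrate GF-AFC read by fluorescence after 30 min; activity scaled between DMSO (0%) and medium-only (-100%), curves Hill-fitted.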
KDM5B inhibitor: Primary screen for KDM5B Histone Demethylases FDH-coupled qHTS; Lysine-specific demethylase 5B (Homo sapiens), Q9UGL1; KDM5B demethylase, FDH-coupled NADH fluorescence (FDH is formaldehyde dehydrogenase); Potency, µM (titrated, usually from 57.7 µM), usual class: inhibitors; 220,000 compounds, 2.6% hits; AID 1347165, 2019; also: nearly all actives have a fitted effect of over 70% in size
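Inhibition is measured as reduced NADH fluorescence generation from FDH coupling to formaldehyde release. Truncated KDM5BΔAP at 200 nM final acts on H3K4me3 peptide (12.5 µM in substrate mix) in pH 7.5 HEPES buffer with Tween-20, 30 min, room temperature.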
IP6K1 inh: Primary qHTS assay for small molecule inhibitors of Inositol hexaphosphate kinase 1 (IP6K1); activity change, % (series mostly up to about 58 µM); AID 1645851, 2021; IP6K1 kinase, ADP-Glo luminescence, 2 h; stronger effect = lower value; Inositol hexakisphosphate kinase 1 (Homo sapiens), Q92551; 140,000 compounds, 0.81% hits; in the data active = activity change below about -25%
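ADP-Glo luminescence measures ADP made by human IP6K1 during a 2 h RT reaction with ATP/IP6 (mix at 1.3 mM/130 uM); top library doses 57.5 and 19.1 uM final.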
SNCA expr inhib: Primary qHTS assay for inhibitors of alpha-synuclein gene (SNCA) expression; Potency, µM (doses to about 57.2 µM), hits mostly inhibitors; HEK-293 SNCA-luciferase knock-in, luminescence, 24 h; 140,000 compounds, 0.17% hits; also: nearly all actives have a fitted effect of over 45% in size
Hits are given with their value; [ ] = another dose, or the depositor's remark. Shown are actives, neighbours in structure and some others; about 3% of the full set was active somewhere. Unless noted, calls follow the shape of the dose curve; as a rule, active = well fitted curve in the direction sought with a large enough effect; inconclusive = small, poorly fitted or top-dose-only effect, or another doubt; inactive = no such curve, though single readings can be large; an effect the other way counts as inactive or inconclusive.

`O=C(/C=C/c1ccccc1)NNC(=S)NCc1ccccc1` gave KDM5B inhibitor inactive.
For O=C1Nc2ccc(I)cc2C1=Cc1cc(Br)c(O)c(Br)c1 the results were SNCA viab count inactive and SNCA expr inhib inactive.
COc1cccc(CN2CCC3(CC2)NCCc2c3[nH]c3ccc(OC)cc23)c1 was read as SNCA viab count inactive[12.5 µM], KDM5B inhibitor 25.1µM, IP6K1 inh inactive and SNCA expr inhib inconclusive.
Screening CC(N)c1ccncc1 (stereo not drawn) returned KDM5B inhibitor inactive.
Screening COCCCNC(=O)c1cn2cc(-c3cccc(OC)c3)sc2n1 returned SNCA viab count inactive, IP6K1 inh inactive and SNCA expr inhib inactive.
CC(=O)Nc1cccc(-c2ncc3c(n2)OCCN(Cc2ccc(F)cc2F)C3=O)c1 was read as SNCA viab count inactive, KDM5B inhibitor 31.6µM, IP6K1 inh inactive and SNCA expr inhib inactive.
`CSc1ccc(-c2ccc3c(c2)C(=O)N2CC[C@H](NC(=O)c4cccs4)C[C@H]2C(=O)N3)cc1` gave SNCA viab count inactive, KDM5B inhibitor 28.2µM, IP6K1 inh inactive and SNCA expr inhib inactive.
`COCCn1cnc2ccc(-c3ccc(F)cc3)nc2c1=O` gave SNCA viab count inactive, KDM5B inhibitor 35.5µM, IP6K1 inh inactive and SNCA expr inhib inactive.
For O=S(=O)(NCc1ccc(Cl)cc1)c1ccc(N2CCCCS2(=O)=O)cc1 the results were SNCA viab count inactive, KDM5B inhibitor inactive, IP6K1 inh inactive and SNCA expr inhib inconclusive.
For Cc1ccc2nc(C3=C(O)CN(c4cc(Cl)cc(Cl)c4)C3=N)[nH]c2c1 the results were KDM5B inhibitor inactive.
`CNC(=S)NNC(=O)c1cc(F)cc(F)c1` gave KDM5B inhibitor inactive.
`O=C(NCCc1ccccc1)C1CCN(c2nc3ccccc3nc2C(F)(F)F)CC1` gave SNCA viab count inactive, KDM5B inhibitor inactive, IP6K1 inh inactive and SNCA expr inhib inactive.
For O=C1NC2(CCCN(C(=O)c3ccccn3)C2)Oc2ccccc21 (stereo not drawn) the results were SNCA viab count inactive, KDM5B inhibitor inactive, IP6K1 inh inactive and SNCA expr inhib inactive.
COc1ccc(Cl)cc1-c1ncc2c(n1)OCCN(Cc1ccc(F)cc1F)C2=O was read as SNCA viab count inactive, KDM5B inhibitor 35.5µM, IP6K1 inh inactive and SNCA expr inhib inactive.
COc1ccc(CN2CCNc3cc(Nc4ccccc4)ncc3C2)cn1 was read as SNCA viab count inconclusive, KDM5B inhibitor 32µM, IP6K1 inh inactive and SNCA expr inhib inactive.
Screening O=c1c2cc(-c3cccs3)nn2ccn1CC(O)c1ccc(F)cc1 (stereo not drawn) returned SNCA viab count inactive, KDM5B inhibitor 16µM, IP6K1 inh inactive and SNCA expr inhib inactive.
For Cc1cn2nc(C(=O)Nc3ccccc3C)cc2c(N(C)Cc2ccccc2)n1 the results were SNCA viab count inactive, KDM5B inhibitor inactive, IP6K1 inh inactive and SNCA expr inhib inactive.
For COCCC(=O)N1CCCn2cc(-c3cccc(C#N)c3)nc21 the results were SNCA viab count inactive, KDM5B inhibitor 22µM, IP6K1 inh inactive and SNCA expr inhib inactive.
Screening COc1ccc(C(=O)NCc2nnc3ccc(-c4ccc(C)c(C)c4)nn23)cc1OC returned SNCA viab count inactive, KDM5B inhibitor inactive, IP6K1 inh inactive and SNCA expr inhib inactive.
`COc1ccccc1-c1nccc2c(=O)cc(-c3ccccn3)oc12` gave SNCA viab count inactive, KDM5B inhibitor inconclusive, IP6K1 inh inactive and SNCA expr inhib inconclusive.
Screening COc1ccc(C(C)NC(=O)c2cc3c(N4CCSCC4)nc(C)cn3n2)cc1OC (stereo not drawn) returned SNCA viab count inactive, KDM5B inhibitor 6.3µM, IP6K1 inh inactive and SNCA expr inhib inconclusive.
CC1CCc2sc(C(=O)OCC(=O)NCCC3=CCCCC3)cc2C1 (stereo not drawn) was read as KDM5B inhibitor inactive.
`CC(C)CNC(=O)c1cc(-c2ccccc2F)cc2c1OCCN2Cc1cccnc1` gave SNCA viab count inconclusive, KDM5B inhibitor 32µM, IP6K1 inh inactive and SNCA expr inhib inconclusive.
For CC(C)C(NC(=O)c1ccccn1)C(=O)O (stereo not drawn) the results were KDM5B inhibitor inactive.
For O=C(NCc1ccc2c(c1)OCO2)c1nc(-c2ccccc2)c2ccccn12 the results were SNCA viab count inactive, KDM5B inhibitor inconclusive, IP6K1 inh inactive and SNCA expr inhib inactive.
For COC(=O)[C@@H]1Cc2nc[nH]c2CN1Cc1ccc(C(=O)O)cc1 the results were SNCA viab count inactive, KDM5B inhibitor 39.8µM, IP6K1 inh inactive and SNCA expr inhib inactive.
Screening OCCC1CCN(c2ccc(-c3nc(CCCc4ccccc4)no3)cn2)CC1 returned SNCA viab count inactive, KDM5B inhibitor inactive, IP6K1 inh inactive and SNCA expr inhib inactive.
For COCCN1Cc2ccc(NCC(C)C)nc2C(C)(C(=O)Nc2ccncc2)C1 (stereo not drawn) the results were SNCA viab count inactive, KDM5B inhibitor 28µM, IP6K1 inh inactive and SNCA expr inhib inactive.
`Fc1cccc(CN2CCCC3(CCN(c4cnccn4)C3)C2)c1F` (stereo not drawn) gave SNCA viab count inactive, KDM5B inhibitor 28µM, IP6K1 inh inactive and SNCA expr inhib inactive.
Cn1c(=O)c2c(nc(Oc3ccccc3F)n2Cc2ccccc2F)n(C)c1=O was read as KDM5B inhibitor inactive.
Screening COc1ccc(CNc2cc3c(cn2)CN(C)CCN3C)cc1OC returned SNCA viab count inactive, KDM5B inhibitor inconclusive, IP6K1 inh inactive and SNCA expr inhib inactive.
Screening COc1cccc(Oc2coc3cc(OCC#N)ccc3c2=O)c1 returned KDM5B inhibitor inactive.
`COCC(=O)NC1CCN(c2nc3ncccc3o2)CC1` gave SNCA viab count inactive, KDM5B inhibitor 32µM, IP6K1 inh inactive and SNCA expr inhib inactive.
Screening O=C(N[C@H]1CCN2C(=O)c3cc(-c4ccc(Cl)cc4)ccc3NC(=O)[C@H]12)C1CCCC1 returned SNCA viab count inactive, KDM5B inhibitor 25µM, IP6K1 inh inactive and SNCA expr inhib inactive.
For COc1ccc(-c2ccnc3nc(CC(C)C)nn23)cc1 the results were SNCA viab count inactive, KDM5B inhibitor inactive, IP6K1 inh inactive and SNCA expr inhib inactive.
For COc1cccc(CN2Cc3nc(-c4cc(Cl)ccc4OC)ccc3OCC2=O)c1 the results were SNCA viab count inactive, KDM5B inhibitor 35µM, IP6K1 inh inactive and SNCA expr inhib inactive.
For CCCn1cc(-c2ccnc(NCc3cccc(C)c3)n2)c(C)n1 the results were SNCA viab count inactive, KDM5B inhibitor 28µM, IP6K1 inh inactive and SNCA expr inhib inactive.
